Source: PubChem (Paczesny and Yang Labs, IUPUI and University of Michigan)
ST2 IL33 inh: inhibitors of human ST2 (IL1RL1) binding to IL-33, primary screen, biochemical, AlphaLISA | Interleukin-1 receptor-like 1 (Homo sapiens), Q01638 | AlphaLISA ST2-Fc/biotin-IL-33 interaction, 1 h | inhibition, % for hits at 17 µM | 78,000 tested, 2.3% active | AID 1259354, 2018; in the data active = inhibition above about 30%
Target sequence (Q01638 whole entry, looked up): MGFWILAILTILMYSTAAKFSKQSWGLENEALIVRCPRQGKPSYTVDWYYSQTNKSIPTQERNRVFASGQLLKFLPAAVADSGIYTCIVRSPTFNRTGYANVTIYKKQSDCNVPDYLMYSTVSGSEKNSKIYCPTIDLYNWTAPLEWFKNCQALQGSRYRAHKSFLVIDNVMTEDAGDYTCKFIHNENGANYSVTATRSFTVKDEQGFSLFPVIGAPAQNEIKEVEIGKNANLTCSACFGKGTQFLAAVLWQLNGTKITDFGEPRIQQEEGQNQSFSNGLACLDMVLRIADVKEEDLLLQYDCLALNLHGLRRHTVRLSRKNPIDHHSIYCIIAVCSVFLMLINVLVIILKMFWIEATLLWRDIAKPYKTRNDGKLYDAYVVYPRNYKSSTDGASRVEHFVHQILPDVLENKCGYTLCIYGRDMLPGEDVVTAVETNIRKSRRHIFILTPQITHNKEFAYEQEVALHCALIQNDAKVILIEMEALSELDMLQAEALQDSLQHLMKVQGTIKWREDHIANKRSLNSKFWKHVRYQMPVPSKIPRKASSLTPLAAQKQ
Large screens that a line does not name were inactive; ! = not active in a repeat. Only a selection was taken, and hits are over-represented in it overall.

Cc1ccc(C(C)C)c(OCCn2nnc3ccccc32)c1	none
Cc1nc2c(c(=O)n1C)CCN(C(=O)Nc1ccc3c(c1)OCO3)CC2	none
CCc1ccc(CN(C)Cc2cnc3c(-c4ccccc4)cnn3c2)nc1	none
Cc1cccc(OC(C)(C)C(=O)NCc2cccnc2N(C)C)c1	none
COC(=O)C1=C(N)OC2=C(C(=O)CC(C)(C)C2)C1c1ccc(Br)cc1 (stereo not drawn)	none
Cc1ccc2c(c1)C1CC(C)(O2)N(c2ccccc2)C(=O)N1 (stereo not drawn)	none
C=CCN(Cc1cccc(OC)c1)C(=O)c1cccc(-c2noc(C)n2)c1	none
O=C(CCC1CCN(C(=O)Cc2csc(-c3ccccc3)n2)CC1)NC1CC1	none
CC1(C)CC(=O)C2=C(C1)Nc1nc(SCc3ccccc3Cl)nn1C2c1ccncc1 (stereo not drawn)	ST2 IL33 inh 42%!
O=C(Cn1c(C(F)(F)F)nc2ccccc21)NC1CCCCC1	none
Cn1c2c(c(=O)n(C)c1=O)C(c1ccc(O)c(O)c1)C1=C(N2)c2ccccc2C1=O (stereo not drawn)	none
COc1ccc(OC)c(N2C(=O)C3[C@H](C2=O)C2c4ccccc4C3(C(=O)O)c3ccccc32)c1 (stereo partly drawn)	none
Cc1cccc(N=C2NC(=O)c3cccc([N+](=O)[O-])c32)c1	none
CC(C)c1ccc(C(=O)Nc2cccc(-c3nc4ncccc4o3)c2)cc1	none
CCN(c1ccccc1)S(=O)(=O)c1ccc(OC)c(OC)c1	none
OC1CCN([C@@H]2CCN(c3nc(-c4ccccc4)no3)C[C@H]2O)CC1	none
CC1=C[C@@H](CNCCN2CCOCC2)[C@H](C(C)C)C[C@H]1Cc1nnc(-c2cncn2C)o1	none
CCOc1ccc(-c2nc3s/c(=C\c4ccc(OC)cc4OC)c(=O)n3n2)cc1	none
CCCCC(=O)N1c2ccccc2NC2=C(C(=O)CC(C)(C)C2)C1c1ccc2c(c1)OCO2 (stereo not drawn)	none
COC(=O)Nc1nc2ccc(S(=O)(=O)O)cc2[nH]1	none
CCOc1c(Nc2ccc(F)cc2)c(=O)c1=O	none
Cc1ccccc1OCc1nc(C#N)c(N2CCCC2)o1	ST2 IL33 inh 71%
CCOc1ccc(C(=O)c2cccc([N+](=O)[O-])c2)cc1	ST2 IL33 inh 31%
O=C1NC(=Nc2ccccc2Cl)S/C1=C/c1cc2c(cc1Cl)OCO2	ST2 IL33 inh 31.0%
COc1ccc(-c2cc(C[C@H]3CNCC[C@H]3CC(=O)N3CCN(c4ccccc4)CC3)no2)cc1	none
COc1ccc(C2C(C(=O)Nc3ccccn3)=C(C)NC3=C2C(=O)CC(C)(C)C3)c(OC)c1 (stereo not drawn)	none
COc1cccc(NC(=O)c2ccc(=O)n(Cc3ccc(F)cc3)c2)c1	none
Oc1oc(-c2ccccc2F)nc1C=Nc1cc(Cl)c(Cl)cc1Cl	none
COc1ccc(-c2cc(C(=O)Nc3sc4c(c3C#N)CCCC4)no2)cc1OC	none
CCc1ccc(N2N=C(C)/C(=C/c3ccc(N(C)C)cc3)C2=O)cc1	ST2 IL33 inh 42%
CCCc1ccc(C(C)NC(=O)c2c(F)cccc2Cl)cc1 (stereo not drawn)	none
Cc1ccccc1CN1CCC(O)CC1	none
CCCCC(=O)N1C2=C(C(=O)c3ccccc32)C(c2ccccc2)c2c1n(C)c(=O)n(C)c2=O (stereo not drawn)	none
Cc1nn(-c2ccccn2)c2c1C(=O)/C(=C/Nc1ccc([N+](=O)[O-])cc1Br)CC2	none
Cc1cccc2nc(C(=O)N3CCC(O)(CN(C)C)C3)cn12 (stereo not drawn)	none
CN1CCN(Cc2ccc3c(c2)CC(C)(C)O3)CC1C(=O)O (stereo not drawn)	none
c1ccc(OCCCn2ccnc2)cc1	none
N#Cc1nc(COc2ccc(Br)cc2)oc1N1CCN(Cc2ccccc2)CC1	ST2 IL33 inh 56%
CC1CCN(S(=O)(=O)c2ccc3[nH]c(=O)sc3c2)CC1	none
CCCOc1ccccc1C1CC(=O)C2=C(C1)Nc1ccccc1NC2c1ccc(OC)cc1 (stereo not drawn)	none
CCOC(=O)c1cc2ccc(OCc3ccccc3)cc2oc1=O	none
Cc1ccc(NC(=O)c2cccc([N+](=O)[O-])c2)cc1C	none
COc1ccc(S(=O)(=O)NC2CCCCC2C)cc1OC (stereo not drawn)	ST2 IL33 inh 34%!
Cc1cccc2oc(-c3cc(N=Cc4ccc([N+](=O)[O-])cc4)ccc3O)nc12	ST2 IL33 inh 30%
CCCCOC(=O)Nc1ccccc1C(=O)N1CCCCC1	none
CCCn1ccnc1CN1CCCC1c1ccccn1 (stereo not drawn)	none
CCCNC(=O)C1(O)c2ccccc2NC(=O)N1c1ccc(OCC)cc1 (stereo not drawn)	none
OC1(c2ccccc2)CCN(Cc2cnc3c(-c4ccccc4)cnn3c2)CC1	ST2 IL33 inh 33%
COc1cccc(CNC(=O)CCC2CCCN(C(=O)c3ccc4cccc(F)c4n3)C2)c1 (stereo not drawn)	none
CCN(c1ccccc1)S(=O)(=O)c1cc(OC)ccc1OC	none
C=CCSc1nnc2c(n1)OC(c1ccccn1)N(C(C)=O)c1ccccc1-2 (stereo not drawn)	none
O=C(Nc1ccc(Br)cc1)c1cc(C2CC2)on1	none
CN(C)c1ccc(/C=C/c2nc3ccccc3c(=O)n2CCCO)cc1	none
COc1ccc(C2C(C#N)=C(N)Oc3n[nH]c(-c4ccc(F)cc4)c32)cc1OC (stereo not drawn)	ST2 IL33 inh 31.0%
COc1ccc(NC(=O)N2CCN(C)CC2)cc1	none
O=C(NCCN1CCOCC1)c1ccc2c(c1)ncn2C1CCCCCC1	none
Cc1nc(NCc2ccc(Cl)cc2)c2c(C)c(C)sc2n1	none
O=C(O)CCCC(=O)Nc1cccc(F)c1	none
COc1ccc(C2CC(c3cccs3)=NN2S(=O)(=O)c2ccc(C)cc2)cc1 (stereo not drawn)	ST2 IL33 inh 32%!
Fc1cc(Br)ccc1-n1ncnc1-c1ccc2c(c1)OCO2	none
O=C(CNS(=O)(=O)c1ccc(Br)s1)N1CCN(Cc2ccccc2)CC1	none
Cc1ccc(Cl)cc1NS(=O)(=O)c1cccc2c1C(=O)c1ccccc1C2=O	ST2 IL33 inh 44.0%
CC12COc3ccccc3C1c1sc(=O)[nH]c1SC2 (stereo not drawn)	ST2 IL33 inh 32%
CCOC(=O)C1=C(N)OC2=C(C(=O)CC(C)(C)C2)C1c1cc([N+](=O)[O-])c(C)s1 (stereo not drawn)	none
O=C(O)c1ccccc1NCc1cccc2ccccc12	none
CNC(=O)c1ccc(CN2CCCC(Nc3ccc(F)cc3)C2)o1 (stereo not drawn)	ST2 IL33 inh 36%
Cc1ccccc1N1CCN(Cc2ccc(Br)s2)CC1	none
COC(=O)[C@@H]1Cc2ncn(Cc3ccc(Cl)cc3)c2CN1Cc1ccc(CO)o1	none
CC(=O)Nc1ccc(CN2CCN(c3ccc(Cl)cc3)CC2)cc1	none
COc1ccc(N(C)C)cc1	ST2 IL33 inh 32%
COc1ccc(C(C)c2ccc(OC)cc2)cc1	none
COc1ccccc1NS(=O)(=O)c1ccc(C(C)(C)C)cc1	none
Cc1ccc(S(=O)(=O)Nc2cccc(Cl)c2)cc1	none
COc1ccc(-c2ccnc(N[C@H]3CO[C@H]4[C@@H]3OC[C@@H]4NS(=O)(=O)c3cccc4cccnc34)n2)cc1	none
COc1ccc(C=Nc2ccc3oc(-c4ccncc4)nc3c2)cc1Cl	ST2 IL33 inh 33%
Cc1cc(C)nc(NC(=O)c2ccccc2F)c1	ST2 IL33 inh 30%
Cc1cccc(CSC2=NCCN2C(=O)C2CCCC2)c1	none
COC(=O)[C@@H]1Cc2ncn(Cc3ccc(OC)cc3)c2CN1C(=O)c1ccc(OC)cc1	none
O=C(c1ccncc1)N1C[C@@H]2C[C@H](C1)c1ccc(-c3ccccc3CN3CCOCC3)c(=O)n1C2	none
COCCCNC(=O)C1c2cc(OC)c(OC)cc2C(=O)N(C)C1c1ccc(OC)cc1 (stereo not drawn)	none
O=S(=O)(NCC1(O)CCCNCC1)c1ccc(Oc2ccccc2)cc1 (stereo not drawn)	none
